{
  "source": "PubChem BioAssay (NCATS)",
  "note": "Inconclusive results are not listed. Activity calls are given as the source filed them. Calls come from the whole dose curve; as a rule, active = well fitted curve in the direction sought with a large enough effect in the signal ratio, with a control signal flat (not every such curve was filed as active); inconclusive = small, poorly fitted or top-dose-only effect, or effect the other way, or a change in a side signal; inactive = no such curve, though single readings can be large or run the other way; the % refers to the signal ratio.",
  "data": [
    {"target": "Peroxisome proliferator-activated receptor gamma (Homo sapiens) (UniProt P37231)", "sequence (P37231 whole entry, looked up)": "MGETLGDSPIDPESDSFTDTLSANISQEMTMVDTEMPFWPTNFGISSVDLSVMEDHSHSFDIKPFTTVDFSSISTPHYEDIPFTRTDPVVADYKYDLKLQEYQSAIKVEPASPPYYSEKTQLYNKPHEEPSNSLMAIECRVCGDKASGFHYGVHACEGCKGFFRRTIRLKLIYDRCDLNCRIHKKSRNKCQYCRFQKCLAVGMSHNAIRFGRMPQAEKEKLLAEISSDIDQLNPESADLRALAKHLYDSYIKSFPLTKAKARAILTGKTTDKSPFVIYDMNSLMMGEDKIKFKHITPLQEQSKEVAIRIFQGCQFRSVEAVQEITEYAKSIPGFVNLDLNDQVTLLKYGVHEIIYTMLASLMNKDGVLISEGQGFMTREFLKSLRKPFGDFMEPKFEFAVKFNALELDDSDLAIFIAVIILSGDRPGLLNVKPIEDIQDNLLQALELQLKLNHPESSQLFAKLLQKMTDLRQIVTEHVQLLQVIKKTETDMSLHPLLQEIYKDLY", "assay": "qHTS assay for small molecule agonists of peroxisome proliferator-activated receptor gamma signaling (AID 588536)", "details": "HEK293 PPARg-UAS-bla, beta-lactamase ratio, 16 h, percent of rosiglitazone response, DMSO as zero; series mostly up to 76.7 µM", "description": "NIH Chemical Genomics Center [NCGC] U.S. Environmental Protection Agency [EPA] National Institutes of Environmental Health Sciences [NIEHS] National Toxicology Program [NTP] NCGC Assay Overview The Peroxisome proliferator-activated receptors (PPARs) are lipid-activated transcription factors of the nuclear receptor superfamily with three distinct subtypes namely PPAR alpha, PPAR delta (also called PPAR beta) and PPAR gamma. All these subtypes heterodimerizes with Retinoid X receptor (RXR) and these heterodimers regulate transcription of various genes. PPAR-gamma (glitazone receptor) agonists have been used in the treatment of type 2 diabetes and dyslipidaemia. It is involved in the regulation of glucose and lipid metabolism. PPAR-gamma activates certain genes like Paraoxonase 1 which is responsible for hydrolyzing organophosphates. PPAR-gamma agonists may also be therapeutically important in the treatment of coronary artery disease, obesity and cancer and atherosclerosis.\nNCGC Assay Protocol Summary Using a beta-lactamase reporter-gene under control of Peroxisome Proliferator-Activated-gamma (PPAR-gamma) response element, a cell-based assay [GeneBLAzer PPAR-gamma-UAS-bla assay developed by Invitrogen] was used to measure PPAR-gamma ligands signaling. GeneBLAzer PPAR-gamma-UAS-bla-HEK293 cells were used with assay medium containing 1% charcoal/dextran treated FBS. The assay was performed in clear bottom black Greiner 1536-well plates. Rosiglitazone was used in the screen as the positive control. Library compounds were measured for their ability to stimulate the reporter gene activity. Compounds were screened in a titration series in 1536-well format. The fluorescence intensity (405 nm excitation, 460/530 nm emission) was measured using an EnVision plate reader. Data was normalized relative to Rosiglitazone control (2 uM, 100%), and DMSO only wells (basal, 0%). Concentration-response titration points for each compound were fitted to the Hill equation yielding concentrations of half-maximal stimulation (EC50) and maximal response (efficacy) values. qHTS protocol for PPAR-gamma beta-lactamase assay in agonist mode [Step] [Parameter] [Value] [Description] 1. Reagent; 6 uL; 3000 cells/well 2. Incubation; 37 C for 6 - 6.5 hrs 3. Compounds; 23 nL; 0.59 nM to 92 uM 4. Controls (Rosiglitazone); 23 nL, - One column with dose response, start 19 uM, 1:3 dilutions in duplicates - Final concentrations of 2 uM and 0.5 uM in two columns 5. Incubation; 37 C for 16 hrs 6. Detection reagent; 1 uL of CCF4-dye 7. Incubation; RT for 2 hrs 8. Detection; Fluorescence; Envision plate reader", "values": [
      {"smiles": "O=C(O)C(Cl)Br", "note": "(stereo not given)", "outcome": "inactive"},
      {"smiles": "N#CCCC#N", "outcome": "inactive"},
      {"smiles": "CC(C)[N+](=O)[O-]", "outcome": "inactive"},
      {"smiles": "CCCC[N+](=O)[O-]", "outcome": "inactive"},
      {"smiles": "ClCc1ccccc1", "outcome": "inactive"},
      {"smiles": "Cc1cccc(C)c1N", "outcome": "inactive"},
      {"smiles": "Nc1ccc([N+](=O)[O-])cc1[N+](=O)[O-]", "outcome": "inactive"},
      {"smiles": "ClC(Cl)(Cl)C(Cl)(Cl)Cl", "outcome": "inactive"},
      {"smiles": "Oc1c(Cl)c(Cl)cc(Cl)c1Cl", "outcome": "inactive"},
      {"smiles": "C=CC(=O)OCCN(C)C", "outcome": "inactive"},
      {"smiles": "C=CCOCC1CO1", "note": "(stereo not given)", "outcome": "inactive"},
      {"smiles": "C/C=C/C=O", "outcome": "inactive"},
      {"smiles": "CCCCCC[N+](=O)[O-]", "outcome": "inactive"},
      {"smiles": "O=[N+]([O-])c1ccccc1O", "outcome": "inactive"},
      {"smiles": "CC(C)CC(C)N", "note": "(stereo not given)", "outcome": "inactive"},
      {"smiles": "O=c1ccc(=O)[nH][nH]1", "outcome": "inactive"},
      {"smiles": "CN(C)c1ccc(N=Nc2ccccc2)cc1", "outcome": "inactive"},
      {"smiles": "Clc1ccccc1", "outcome": "inactive"},
      {"smiles": "C=C(Cl)CSC(=S)N(CC)CC", "outcome": "inactive"},
      {"smiles": "CCN(CC)N=O", "outcome": "inactive"},
      {"smiles": "Cc1ccc2c(C)cccc2c1", "outcome": "inactive"},
      {"smiles": "Cc1ccccc1[N+](=O)[O-]", "outcome": "inactive"},
      {"smiles": "CCCBr", "outcome": "inactive"},
      {"smiles": "Clc1ccc(Cl)c(Cl)c1", "outcome": "inactive"},
      {"smiles": "CC(C)OS(C)(=O)=O", "outcome": "inactive"},
      {"smiles": "BrCC(Br)C1CCC(Br)C(Br)C1", "note": "(stereo not given)", "outcome": "inactive"},
      {"smiles": "COc1cc(-c2ccc(N)c(OC)c2)ccc1N", "outcome": "inactive"},
      {"smiles": "C=CCc1cc(OC)c2c(c1)OCO2", "outcome": "inactive"},
      {"smiles": "Nc1ccc(Cc2ccc(N)cc2)cc1", "outcome": "inactive"},
      {"smiles": "ClCc1ccccn1", "outcome": "inactive"},
      {"smiles": "Clc1ccc(C(c2ccccc2Cl)C(Cl)(Cl)Cl)cc1", "note": "(stereo not given)", "outcome": "inactive"},
      {"smiles": "BrCCc1ccccc1", "outcome": "inactive"},
      {"smiles": "COc1c(C(C)(C)C)cc([N+](=O)[O-])c(C)c1[N+](=O)[O-]", "outcome": "inactive"},
      {"smiles": "O=C(O)c1cccc(Cl)c1", "outcome": "inactive"},
      {"smiles": "COC(=O)c1ccccc1N", "outcome": "inactive"},
      {"smiles": "CCC/C=N/O", "outcome": "inactive"},
      {"smiles": "CC(Cl)(Cl)Cl", "outcome": "inactive"},
      {"smiles": "Nc1ccc2ccccc2c1", "outcome": "inactive"},
      {"smiles": "Cc1ccc(N=C=O)cc1N=C=O", "outcome": "inactive"},
      {"smiles": "CN(C)C(=O)Nc1cccc(C(F)(F)F)c1", "outcome": "inactive"}
    ]}
  ]
}
